Data from publication PMC4336329 (PLoS ONE, 2015).
About 14,000 (4.5%) of roughly 310,000 compounds showed an effect of 50% or more. Effects have a minus sign here. This is one part of a sample in which strong results are shown more often than they occur.

What follows are compounds tested against human ether-à-go-go-related gene (hERG) potassium channel (human, UniProt Q12809) (assay: primary screen, population patch clamp on CHO cells stably expressing hERG; higher = less effect of the substance).
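Note: peak tail current of the secondary pulse compared with the same well before compound.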

Chain of human ether-à-go-go-related gene (hERG) potassium channel (Q12809 whole entry, looked up): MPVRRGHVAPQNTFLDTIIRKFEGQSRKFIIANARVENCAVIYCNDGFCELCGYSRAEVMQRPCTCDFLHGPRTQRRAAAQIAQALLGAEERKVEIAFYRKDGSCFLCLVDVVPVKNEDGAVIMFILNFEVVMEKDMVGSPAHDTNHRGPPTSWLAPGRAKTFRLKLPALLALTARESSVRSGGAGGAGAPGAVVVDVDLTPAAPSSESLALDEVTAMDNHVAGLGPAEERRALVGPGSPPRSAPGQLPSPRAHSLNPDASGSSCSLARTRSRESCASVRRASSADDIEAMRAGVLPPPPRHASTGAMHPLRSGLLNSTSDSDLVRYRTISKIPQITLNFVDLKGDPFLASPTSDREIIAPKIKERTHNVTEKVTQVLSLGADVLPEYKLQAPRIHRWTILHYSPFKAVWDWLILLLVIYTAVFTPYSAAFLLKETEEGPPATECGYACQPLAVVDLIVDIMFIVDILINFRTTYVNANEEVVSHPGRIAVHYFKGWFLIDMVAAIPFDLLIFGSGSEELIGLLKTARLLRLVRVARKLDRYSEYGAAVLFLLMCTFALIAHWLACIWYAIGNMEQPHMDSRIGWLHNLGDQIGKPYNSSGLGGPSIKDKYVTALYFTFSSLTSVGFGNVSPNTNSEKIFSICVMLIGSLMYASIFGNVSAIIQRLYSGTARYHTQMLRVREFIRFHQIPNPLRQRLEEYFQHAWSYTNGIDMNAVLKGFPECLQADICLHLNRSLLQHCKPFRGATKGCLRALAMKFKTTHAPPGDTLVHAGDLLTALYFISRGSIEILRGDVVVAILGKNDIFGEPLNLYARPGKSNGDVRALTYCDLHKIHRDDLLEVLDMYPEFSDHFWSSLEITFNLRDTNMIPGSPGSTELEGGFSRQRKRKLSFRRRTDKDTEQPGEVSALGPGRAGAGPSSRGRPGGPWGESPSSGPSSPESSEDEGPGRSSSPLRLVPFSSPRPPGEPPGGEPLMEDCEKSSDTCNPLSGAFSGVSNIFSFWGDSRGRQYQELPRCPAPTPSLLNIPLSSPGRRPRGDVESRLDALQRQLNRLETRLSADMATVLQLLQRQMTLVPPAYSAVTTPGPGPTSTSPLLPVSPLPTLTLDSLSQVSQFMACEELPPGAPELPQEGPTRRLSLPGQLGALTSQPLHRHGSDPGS

Row | Compound | hERG current change (%, negative = inhibition) at 10uM
1 | CCOC(=O)C1CCCN(Cc2cc(=O)oc3cc(C)ccc23)C1 (stereo not shown) | -13.6%
2 | Cc1ccc(S(=O)(=O)N(Cc2cccc(Cl)c2)C(=O)N2CCN(C)CC2)cc1 | 9.85%
3 | CCC(=O)Nc1ccccc1C(=O)OCc1ccc(C(=O)c2ccccc2)cc1 | -16.1%
4 | O=C(N=C1SC2CS(=O)(=O)CC2N1c1ccccc1F)C1CCCCC1 (stereo not shown) | 8%
5 | Cc1[nH]c2ccccc2c1CN1CCC(Cc2ccccc2)CC1.O=C(O)C(=O)O | -67.4%
6 | Cc1oc(-c2cccc(Cl)c2)nc1CS(=O)(=O)CC(=O)NC1CCCC1 | 6.45%
7 | COC(=O)c1ccc(COc2ccc3ccc(=O)oc3c2)o1 | 8.66%
8 | CC(C)NC(=O)C1CCN(C2CCN(Cc3nc4ccccc4s3)CC2)CC1 | -65.2%
9 | OCCC1CN(Cc2nc3ccccc3s2)CCN1CCc1ccccc1 (stereo not shown) | -77.7%
10 | CCCC(=O)Nc1ccc2nc(SCC(=O)N3CCCC3)sc2c1 | 2.52%
11 | CCn1c(SCc2nc(-c3ccccc3)no2)nnc1-c1ccco1 | -36.3%
12 | CCCCN(CC)CCNC(=O)c1cc2c(-c3ccc(Cl)cc3)nn(C)c2s1 | -74.8%
13 | CC1(C)Cc2c(sc(NC(=O)COc3ccc(Cl)cc3)c2C(N)=O)C(C)(C)N1 | 0.951%
14 | CCCCCn1c(SCC(=O)OCC)nc2cc(C(=O)NCc3ccco3)ccc2c1=O | 2.51%
15 | CCOC(=O)c1c(NC(=O)c2ccc(Cl)cc2)csc1C | -0.689%
16 | NS(=O)(=O)c1ccc(N2CCN(CCOc3ccc(Cl)cc3)CC2)nc1 | -69.8%
17 | COC(=O)Cc1[nH]n(-c2nc3ccccc3s2)c(=O)c1C(C)=Nc1ccc(C)cc1 | 5.94%
18 | Brc1ccc(CN2CCSCC2)cc1 | -65.1%
19 | CCCCC(=O)OCC(=O)Nc1ccc(OC(F)F)cc1 | -21.2%
20 | O=C(CN1C(=O)/C(=C/c2ccccc2)Sc2ccccc21)NCCCN1CCOCC1 | -42.8%

Row | Compound | hERG current change (%, negative = inhibition) at 10uM
21 | CC(C(=O)Nc1ccc(C#N)cc1)N1CCN(C(=O)C2CC2)CC1 (stereo not shown) | -61.2%
22 | COc1ccccc1-c1ccc(C(=O)O)o1 | 7.06%
23 | CCCSc1nc2c(cnn2-c2ccc(F)cc2)c(=O)[nH]1 | 6.84%
24 | CC1CN(CCCCOc2cccc(Oc3ccccc3)c2)CC(C)O1.O=C(O)C(=O)O (stereo not shown) | -35.9%
25 | O=C(Nc1cccc(S(=O)(=O)N2CCCC2)c1)c1ccncc1 | -46.5%
26 | CCC(C)C(NC(=O)C1CCC(C)CC1)C(=O)NCCc1ccc(S(N)(=O)=O)cc1 (stereo not shown) | 4.32%
27 | CCCNCC(O)Cn1c2ccccc2n2c(=O)cc(C)c(C#N)c12 (stereo not shown) | -29.7%
28 | O=C(COC(=O)COc1ccc2ccccc2c1)Nc1cc(C(F)(F)F)ccc1N1CCOCC1 | 7.69%
29 | O=C(c1cc(C2CC2)on1)N1CCCC(N2CCN(c3cccc(C(F)(F)F)c3)CC2)C1 (stereo not shown) | -48.7%
30 | COc1cc(Nc2nc3ccccc3nc2NS(=O)(=O)c2ccc([N+](=O)[O-])cc2)cc(OC)c1OC | -30.4%
31 | Cc1ccc(C(O)(c2ccc(C)c(C)c2)C2CN3CCC2CC3)cc1C.Cl (stereo not shown) | -67.6%
32 | CCOC(=O)c1cc2c(=O)n3ccccc3nc2n(C(C)C)c1=NC(=O)c1c(-c2ccccc2Cl)noc1C | 24.3%
33 | COc1ccc(NC(=O)NCCCN2CCCC2=O)cc1 | 4.11%
34 | CCOC(=O)c1ccc(NC(=O)Cn2c(=O)oc3ccccc32)cc1 | 10.9%
35 | CC(Sc1nnc(COc2ccc(Cl)cc2)n1Cc1ccco1)C(=O)N1CCNC1=O (stereo not shown) | -55.9%
36 | O=S(=O)(c1ccc(F)cc1)N1CCCC(c2nc(-c3ccc(F)cc3)no2)C1 (stereo not shown) | -13.9%
37 | Cc1ccc(C(=O)c2coc3ccc(O)c(CN(C)C)c23)cc1.Cl | -54.7%
38 | CN1CCc2nc3sc(C#N)c(N)c3c(-c3cccs3)c2C1 | -56.8%
39 | COc1ccc(Cl)cc1C(=O)OCC(=O)Nc1cccnc1Cl | 15.8%
40 | O=C1c2ccccc2C(=O)C12OC2c1ccc(Cl)cc1 (stereo not shown) | 6.63%

Row | Compound | hERG current change (%, negative = inhibition) at 10uM
41 | CCn1c(SCc2nc(-c3ccc(OC)c(OC)c3)no2)nnc1-c1cccs1 | -40.1%
42 | OC(COC1CCCCC1)CN1CCN(c2ccccc2)CC1 (stereo not shown) | -29.8%
43 | CC(NC(=O)c1ccc2ccccc2n1)c1ccccc1 (stereo not shown) | -6.17%
44 | Cc1cc(NC(=O)CSc2nc3c(cc2C#N)CCC3)no1 | 26.7%
45 | O=C(c1ccccc1)c1cccn1CC(=O)N1CCN(c2ccccc2)CC1 | -9.33%
46 | CNC(=S)N1CCN(c2ccccc2OC)CC1 | 7.94%
47 | O=C(NCc1ccco1)c1ccc(Cl)c(S(=O)(=O)N2CCc3ccccc32)c1 | -20.6%
48 | Cc1ccc(NC2CCCN(C(=O)c3ccoc3C)C2)cc1C (stereo not shown) | -1.68%
49 | COc1cc(NC(=O)CCc2nnc3ccc(N4CCN(c5cccc(OC)c5)CC4)nn23)cc(OC)c1 | 7.07%
50 | CN(CC(=O)Nc1ccc(F)cc1)C(=O)c1cc([N+](=O)[O-])ccc1N1CCOCC1 | -24.9%
51 | Clc1ccc2oc(-c3ccccn3)nc2c1 | -0.352%
52 | CCN(C(=O)COc1ncnc2sccc12)c1ccccc1 | 63.8%
53 | CCOc1ccc(CCNC(=O)c2cccnc2N2CCCC2)cc1OCC | 13.2%
54 | COc1ccc(NC(=O)CN2CCc3ccccc3C2)c(OC)c1 | -6.9%
55 | CN(C)CCCn1cnc2c(c1=N)C(c1ccccc1)c1ccc3ccccc3c1O2 (stereo not shown) | -75.9%
56 | Cc1ccc(S(=O)(=O)N(C)C)cc1NC(=O)CSc1ncn[nH]1 | 3.1%
57 | C#Cc1ccc([C@H]2C=C(C(=O)O)O[C@@H](OCc3ccc(CO)cc3)C2)cc1 | 9.26%
58 | COc1nc(OC)nc(N2CCC(C(=O)NCc3ccco3)CC2)n1 | -18.3%
